Laboratory results from the OligoGym collection.

Molecular target: TNK1
Assay: pooled miR-30 sensor sort-seq; sequence = guide strand
Conditions: shRNA
Further: reference of the scale not given here.

Row | Sequence | sensor-assay potency score (higher = more potent)
1 | TAATGCTCCAGGATGCGCCAGC | -0.794
2 | TAGTGGGCAGACTAGATCCTTC | -0.841
3 | TTTCTGTCTCCATCTATGCTTC | -0.886
4 | TAGTGCTGTCTGGCACTCCTGG | -1.01
5 | TATAGCAGCTCTTTTCTTCCAA | 0.014

Molecular target: TNKS2
Assay: as above
Conditions: shRNA

Row | Sequence | sensor-assay potency score (higher = more potent)
6 | TTACTCTGTTATATCCTGCTGC | 0.643
7 | TAGTTTCTTGTTACAAACCTTC | -0.305
8 | TTATGCTAAAATCTACTCCTGG | 0.0124
9 | TTCCACTTGAACTAACTACTGA | 0.487
10 | TATACTTTATTAGTAGAGCTGC | 0.192
11 | TTTAATTGCAGCTTCATGGAGA | 0.599
12 | TAAATTTCCATAAATCAGCTAC | 0.246
13 | TTACAGTTTCGACATCTCCAGC | -0.869
14 | TTTCTTGTTACAAACCTTCTGA | 0.0757
15 | TTTTGATTCGAGTAACATCAGC | -1.09

Molecular target: TNKS
Assay: as above
Conditions: shRNA

Row | Sequence | sensor-assay potency score (higher = more potent)
16 | TACTCTACAACAGACACGCGGT | -0.0381
17 | TTTCATTAACATTTGCTCCTTT | 0.974
18 | TTGCATGAACATCAGCACCATG | -0.893
19 | TTCTCGAATAGTACTTTGCATC | -0.948
20 | TAACTTTAGCTAAGTCTGCTTC | -0.439
21 | TATAGGTGTACTCTCACTCAGA | -0.676
22 | ATGAACATCAGCACCATGCTGA | 0.272
23 | TTAGCTAAGTCTGCTTCTCTGG | -0.647
24 | TGTTCTACAACATCCTTCCTTC | 0.712
25 | TTTTGCTGAAGGATCTGCCAGG | -0.435
26 | TTTAATAGCAGCTTCATGCAGA | 0.637

Molecular target: TNP2
Assay: as above
Conditions: shRNA

Row | Sequence | sensor-assay potency score (higher = more potent)
27 | TACACCTGCTGGATCCTCTTGG | 0.0749
28 | TTTGGTGGTGGACTAGTGTTGG | -0.0566
29 | TTGCCTTCCAAGTTCTTTCTGT | 0.0693
30 | AAGTTCTTTCTGTTCTTGGGGC | -0.319
31 | TTGGTTTTGTACACCTGCTGGA | 0.278
32 | TGGTTTTGTACACCTGCTGGAT | -0.833
33 | TTTCTGTTCTTGGGGCAGCGGC | -1.14
34 | TTGTACACCTGCTGGATCCTCT | -0.394
35 | TTTTGTGGCGCTTTGGTGGTGG | 0.492
36 | TGGACTAGTGTTGGGACTCTGG | -0.968
37 | TCTGTCTGCAACTCTGGCTGAA | -0.415
38 | TTCTTTCTGTTCTTGGGGCAGC | -0.411
